Screening data from PubChem BioAssay.
ugtP null kill: growth inhibition of ugtP-null S. aureus, primary screen, RN4220 ugtP deletion, OD600. 16 h. growth inhibition, % (test concentration not listed). actives 0.54% (n = 330,000); in the data active = growth inhibition above about 68%
TcdB GH inh: TcdB glycohydrolase inhibitors, primary screen, biochemical, single point, plate reader; AID 652162, 2013; inhibition, % at 9.99 µM; actives 0.24% (n = 350,000); Toxin B (Clostridioides difficile), P18177; TcdB glycohydrolase enzymatic assay; in the data active = inhibition above about 10%
PrP 5UTR inh: inhibition of PrP 5' UTR reporter expression; inhibition, % (no concentration beside the values); actives 0.35% (n = 340,000); AID 488862, 2010; cell-based PrP 5' UTR mRNA reporter, plate reader; in the data active = inhibition above about 52%
PfHsp40 yeast: rescue of yeast from PfHsp40 toxicity, primary screen, S. cerevisiae, ATP luminescence | S. cerevisiae expressing PfHsp40, growth rescue | actives 0.68% (n = 340,000) | growth rescue, % at 12.5 µM | AID 504582, 2011; in the data active = growth rescue above about 28%, passing the limit was not always enough;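 also: yeast W303a lacking pdr1 and pdr3 grown in galactose medium; growth measured after three days at 30 °C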
Sa RN4220 lethal: growth inhibition of S. aureus RN4220, primary screen, OD600. inhibition, % (test concentration not listed). actives 0.33% (n = 330,000). 16 h; in the data active = inhibition above about 85%
A number is an active result; 0 = inactive; - = no result given. A selection: hits, their analogues and other compounds. The true share with any hit is near 1.2%.

SMILES	ugtP null kill	TcdB GH inh	PrP 5UTR inh	PfHsp40 yeast	Sa RN4220 lethal
CCN(CC)c1ccc(N2C(=O)CSC2=S)cc1	33.1	0	0	0	0
COc1ccc(CCNC(=O)COc2ccc([N+](=O)[O-])cc2)cc1	0	0	0	0	0
COc1ccc(C)cc1NC(=O)C(OC(=O)C1=NNC(=O)CC1)c1ccccc1 (stereo not drawn)	0	13	0	0	0
O=C(N1CCN(c2cccc(Cl)c2)CC1)C1(S(=O)(=O)c2ccc(Cl)cc2)CC1	0	-	0	83	0
Cn1c(SCC(=O)Nc2nc3ccccc3s2)nnc1-c1ccccc1	0	-	0	0	0
Cc1ccc(S(=O)(=O)N2CC(CBr)=CCC2c2ccccc2)cc1 (stereo not drawn)	-	16	-	-	-
Cc1ccc(C(=O)NC(=S)Nc2ccc(Oc3ccc(Cl)cc3)cc2)cc1	0	-	0	0	0
Cc1cc(C(=O)Nc2nc(-c3ccccn3)cs2)ccc1[N+](=O)[O-]	0	0	0	73	0
Cn1c(=O)c2c(nc(NN=Cc3cccnc3)n2Cc2ccc(F)cc2)n(C)c1=O	0	-	-	-	0
CN(CC(=O)Nc1ccc(Cl)c(C(F)(F)F)c1)C(=O)CCN1C(=O)C2CCCCC2C1=O (stereo not drawn)	93.6	0	0	0	0
O=C(COC(=O)c1ccc([N+](=O)[O-])o1)NCc1ccc(F)cc1	0	0	0	223	0
O=[N+]([O-])c1ccc2c(c1)Cc1cc(O)ccc1-2	0	0	0	51.5	0
CCN1C(=O)[C@H]2[C@@H](c3ccc(C)cc3)N3C(=O)N(c4ccccc4)C(=O)[C@@]3(CC)[C@H]2C1=O	-	0	0	35	-
O=[N+]([O-])c1cc(Br)c(Nc2ccccc2)c([N+](=O)[O-])c1	0	0	0	67	0
CCCCN1/C(=C/c2ccc3ccccc3[n+]2CC)Sc2ccccc21	-	-	0	128.2	-
CSc1ccc(Cl)c(C(=O)NCCOc2cc(C)ccc2C(C)C)c1	99	0	0	0	97
CCOC(=O)c1sc(=S)n(-c2ccccc2Cl)c1C	0	0	0	0	0
Cc1nn(-c2cc(C)c3ccccc3n2)c2c1C1C(C2)C1(C)C (stereo not drawn)	82.7	-	0	0	0
Cc1ccc(C(=O)N/N=C\c2ccc([N+](=O)[O-])s2)cn1	-	0	0	0	-
COc1ccc(CNC(=O)C[C@H]2C=C[C@H](NC(=O)c3cccc(F)c3)[C@H](CO)O2)cc1	-	0	-	-	-
N#Cc1ccccc1CSc1nc2ccsc2c(=O)n1Cc1ccccn1	0	-	0	0	0
O=C(C[C@@H]1C[C@H]2c3cc(NC(=O)c4ccc5c(c4)OCO5)ccc3O[C@H]2[C@H](CO)O1)NCc1cccc(F)c1	-	18	-	-	-
COc1cccc(-c2cnc3c(c2)C(=O)N([C@@H](C)CO)C[C@H](C)[C@@H](CN(C)Cc2ccc(F)cc2)O3)c1	-	0	-	-	-
Clc1cccc(CON/C=N/c2ncnc3sccc23)c1	-	-	0	812	-
Cc1cc(O)c2c(c1)C(=O)C13C(=C2O)C(=O)[C@H]2[C@@H](O)[C@@H]1[C@H]1[C@H](O)[C@@H]3C(=O)C3=C(O)c4c(O)cc(C)cc4C(=O)C312 (stereo partly drawn)	97	-	0	282	98
SMILES	ugtP null kill	TcdB GH inh	PrP 5UTR inh	PfHsp40 yeast	Sa RN4220 lethal
COCC#Cc1ccc2c(c1)O[C@H](CN(C)C(=O)CC1CC1)[C@H](C)CN([C@H](C)CO)S2(=O)=O	-	0	-	-	-
O=C1C2=C(NC(=S)NC2c2ccc(Cl)cc2)NC(c2ccc(Cl)cc2)N1c1ccc(Cl)cc1 (stereo not drawn)	93.1	-	0	0	100.1
COc1ccc(S(=O)(=O)N(C)C[C@H]2OCCCC[C@@H](C)Oc3ccc(NS(=O)(=O)c4ccc(F)cc4)cc3C(=O)N([C@@H](C)CO)C[C@@H]2C)cc1	-	0	-	-	-
CCN1C(=Cc2ccc3ccccc3[n+]2CC)C=Cc2ccccc21	100	-	-	-	100
COc1ccc(C=NNc2ccccn2)c(OC)c1OC	0	-	-	-	0
COc1ccc(C(=O)NC(=S)NNC(=O)c2ccc(C)cc2)cc1	0	0	0	143	0
C[C@@H]1CCCCO[C@@H](CN(C)S(=O)(=O)c2ccc(Cl)cc2)[C@H](C)CN([C@@H](C)CO)C(=O)c2cc(NS(=O)(=O)c3cccs3)ccc2O1	-	0	-	-	-
NC(=O)c1ccc2c(=O)c(O)c(-c3cc(Cl)c(N)c(Cl)c3)[nH]c2c1	-	13	0	0	-
CCC(=O)Nc1ccc2c(c1)OC[C@H](C)N(C(=O)NC(C)C)C[C@@H](C)[C@@H](OC)CN(C)C2=O	-	11.2	-	-	-
C[C@H]1CN([C@@H](C)CO)C(=O)c2cc(NC(=O)Cc3ccccc3)ccc2O[C@@H]1CN(C)Cc1ccccc1	-	0	-	-	-
CCCC(=O)Nc1ccc2c(c1)OC[C@H](C)N(CC1CCCC1)C[C@H](C)[C@@H](OC)CN(C)C2=O	-	29.5	-	-	-
O=[N+]([O-])c1cc(C(F)(F)F)ccc1N1CCC(O)CC1	0	0	0	0	0
COc1cc(/C=N/N2C(=O)C3C4C=CC(CC4)C3C2=O)ccc1O (stereo not drawn)	-	18	0	0	-
Cc1cc(N2C(=O)C(O)=C(C(=O)c3ccco3)C2c2ccc(Cl)cc2)no1 (stereo not drawn)	0	0	0	0	87.1
O=C(c1cn(-c2ccccc2)nc1-c1ccncc1)n1nnc2ccccc21	0	100	0	0	0
CO[C@H]1CN(C)C(=O)c2ccc(NC(C)=O)cc2OC[C@H](C)N(C(=O)c2ccc(F)cc2)C[C@@H]1C	-	0	-	-	-
COc1ccc(-c2csc(NC(=O)c3ccccc3F)c2C(=O)O)cc1	0	10.6	0	309.8	0
Fc1ccc(NC(=S)Nc2ccc(F)c(Cl)c2)cc1Cl	97	-	0	0	108
CCOC(=O)C1=C(C)NC(=S)N(C(C)=O)C1c1ccc(OC)c(OC)c1 (stereo not drawn)	0	0	0	0	0
CNC(=O)c1c2c(nc3ccc(Br)cc13)CCCC2	82.6	0	0	0	0
COC(=O)C1C2c3ccccc3C(c3ccccc32)C1(C)C(=O)OC (stereo not drawn)	0	0	0	35.1	0
COc1ccc(C(=O)Oc2c(C)occc2=O)cc1OC	0	-	0	0	0
Cn1c(SCC(=O)N2c3ccccc3Sc3ccc(Cl)cc32)nnc1-c1ccco1	0	0	0	36.2	0
CN(C)CCCNC(=O)C[C@H]1CC[C@H](NC(=O)c2ccccc2F)[C@H](CO)O1	-	0	-	-	-
O=C(NC(=S)Nc1cccc(O)c1)c1cncc(Br)c1	0	0	0	0	0
Cc1ccc(C=NN2C(=O)C3C(C2=O)C2C=CC3C23CC3)o1 (stereo not drawn)	0	-	-	-	0
CC1CCN(Cc2c(C(=O)NN=Cc3ccc(C(C)(C)C)cc3)nnn2-c2nonc2N)CC1	0	-	-	-	0
CCS(=O)(=O)N1CCC2(CC1)CN(C(=O)Nc1c(C)noc1C)[C@H](CO)c1[nH]c3cc(OC)ccc3c12	-	0	-	-	-
CC1C(=O)C(C)C(c2ccccc2)N(N=O)C1c1ccccc1 (stereo not drawn)	-	0	0	0	-
